Here are results for 5 compounds from PubChem BioAssay.

Structures are written as SMILES. The source made the active and inactive calls.

For assay [1], the system named is PRMT1 (protein arginine N-methyltransferase 1). The experiment in a line: PRMT1 binders on small-molecule microarrays, primary screen, biochemical, small-molecule microarray, 635 nm fluorescence (AID 1088).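 Note: binding of Prmt1 protein to compounds spotted on small-molecule microarray slides.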 Particulars: small-molecule microarray binding, higher = more signal.
Assay [2] is described as follows: yeast growth modulation, basal conditions, primary screen, YJM789 clinical isolate, OD600, 24 h (AID 1089).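 Note: growth of clinical yeast isolate S. cerevisiae YJM 789 seeded 1000 cells per well; test concentration not given here.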 Particulars: S. cerevisiae YJM789 growth, higher = more signal, called active from +8 up or from −8 down.
Assay [3] can be described thus: fission yeast growth modulation, primary screen, strain 972, OD600, 24 h, no modulator (AID 1090).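 Note: basal condition with compound alone and no growth modifier present; test concentration not given here.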 Particulars: S. pombe 972 growth, higher = more signal, called active from +8 up or from −8 down.
Assay [4] in a line: S. cerevisiae growth modulation with rapamycin, primary screen, strain BY4716, OD600, 96 h (AID 1091). Note: test concentration not given here. The following applies: higher = more signal, called active from +8 up or from −8 down.
The target of assay [5] is Torsin-1A-interacting protein 2 (Homo sapiens) (UniProt Q8NFQ8). The experiment in a line: LULL1 binders on small-molecule microarray, primary screen, cell lysate, human LULL1 lysate, 635/667 nm fluorescence (AID 1092).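 Note: probe is lysate of COS7 cells overexpressing human LULL1; score merges per-feature 667 nm fluorescence with signal-to-noise.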 Particulars: hLULL1 lysate binding, 635 nm fluorescence, higher = more signal.
Torsin-1A-interacting protein 2 (Homo sapiens), sequence (Q8NFQ8 whole entry, looked up): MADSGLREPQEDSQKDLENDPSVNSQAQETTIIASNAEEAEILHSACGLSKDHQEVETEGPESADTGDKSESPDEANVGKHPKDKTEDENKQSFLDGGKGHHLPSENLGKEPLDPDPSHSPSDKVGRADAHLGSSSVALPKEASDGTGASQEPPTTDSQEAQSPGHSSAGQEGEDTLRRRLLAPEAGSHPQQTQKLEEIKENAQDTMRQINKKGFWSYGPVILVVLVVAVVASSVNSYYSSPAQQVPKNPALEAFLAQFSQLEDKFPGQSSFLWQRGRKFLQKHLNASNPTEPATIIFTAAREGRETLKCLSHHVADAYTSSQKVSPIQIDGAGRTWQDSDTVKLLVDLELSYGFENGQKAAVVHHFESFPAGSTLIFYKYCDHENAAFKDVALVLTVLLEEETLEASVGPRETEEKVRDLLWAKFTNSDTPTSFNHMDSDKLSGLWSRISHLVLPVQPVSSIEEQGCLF
Assay [6] in a line: E. coli growth modulation, two-sided OD650, primary screen, E. coli filamentation project, strain DRC41, 24 h (AID 1093).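 Note: MC1000 strain lacking acrAB efflux and sulA so SOS filamentation is blocked; test concentration not given here.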 The following applies: OD650, 24 h, higher = more signal, called active from +8 up or from −8 down.
Assay [7] in a line: small-molecule microarray binders of probe aLefty2, primary screen, biochemical, biotinylated probe, 635/667 nm fluorescence (AID 1094).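 Note: score merges spot fluorescence near 667 nm with spot signal-to-noise ratio.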 The following applies: higher = more signal.
Assay [8] relates to Noggin (protein binding on small-molecule microarray). The experiment in a line: Noggin binders on small-molecule microarray, primary screen, biochemical, 635/667 nm fluorescence (AID 1095).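 Note: score merges 667 nm feature fluorescence with signal to noise over triplicate slides.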 The following applies: 635 nm fluorescence, higher = more signal.
Assay [9] has as its target Neurogenic locus notch homolog protein 3 (Homo sapiens) (UniProt Q9UM47). The experiment in a line: NOTCH3 binders on small-molecule microarray, primary screen, biochemical, 635/667 nm fluorescence (AID 1096). The following applies: NOTCH3 binding, 635 nm fluorescence, higher = more signal.
Assay [10] in a line: small-molecule microarray binders of probe aEGFR, primary screen, biochemical, biotinylated probe, 635/667 nm fluorescence (AID 1097).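 Note: probe is a biotinylated anti-EGFR antibody binding compounds printed on slides; score combines fluorescence near 667 nm and signal to noise of each spot.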 The following applies: higher = more signal.
In assay [11] the test system is Plasmodium falciparum Sir2 (PF13_0152, Sir2A). The experiment in a line: pfSir2 binders on small-molecule microarrays, primary screen, biochemical, small-molecule microarray, 635 nm fluorescence (AID 1098).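 Note: score merges spot fluorescence intensity with its signal-to-noise ratio.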 The following applies: small-molecule microarray binding, fluorescence 635 nm; higher = more signal.
A short description of assay [12]: small-molecule microarray binders of probe aDKK1, primary screen, biochemical, biotinylated probe, 635/667 nm fluorescence (AID 1099).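 Note: score merges 667nm spot fluorescence with signal to noise across triplicate slides; reference of the scale not given here.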 The following applies: higher = more signal.
Assay [13] can be described thus: small-molecule microarray binders of probe aCHRDL2, primary screen, biochemical, biotinylated probe, 635/667 nm fluorescence (AID 1100). Particulars: higher = more signal.
Assay [14] is described as follows: splicing luciferase reporter signal modulators, primary screen, spliceosome inhibition project, cell-based, HEK293, splice +/- reporter (AID 1101).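 Note: HEK293 cells carrying a splicing-competent luciferase reporter gene; test concentration not given here.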 The following applies: luminescence, 24 h, higher = more signal, called active from +8 up or from −8 down. (A reporter such as luciferase makes a cellular process visible.)
For assay [15], the target named is Fibroblast growth factor 10 (Homo sapiens) (UniProt O15520). The experiment in a line: FGF10 binders on small-molecule microarrays, primary screen, biochemical, small-molecule microarray, 635 nm fluorescence (AID 1102). The following applies: FGF10 binding, fluorescence 635 nm, higher = more signal.
Fibroblast growth factor 10 (Homo sapiens), sequence (O15520 whole entry, looked up): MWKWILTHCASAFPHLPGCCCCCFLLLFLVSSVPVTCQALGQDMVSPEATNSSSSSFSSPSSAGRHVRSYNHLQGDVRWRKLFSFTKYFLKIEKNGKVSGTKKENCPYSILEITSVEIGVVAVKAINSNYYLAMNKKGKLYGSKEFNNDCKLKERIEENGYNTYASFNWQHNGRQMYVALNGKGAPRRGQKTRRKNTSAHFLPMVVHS
The subject of assay [16] is glycogen synthase kinase-3 (GSK3A per assay name; protocol says GSK3B). The experiment in a line: GSK3 binders on small-molecule microarrays, primary screen, biochemical, small-molecule microarray, 635 nm fluorescence, GSK3A (AID 1103). Note: the record names both GSK3A and GSK3B. Particulars: small-molecule microarray binding, fluorescence 635 nm; higher = more signal.
The target in assay [17] is Epidermal growth factor receptor (Homo sapiens) (UniProt P00533). Kind of assay: EGFR binders on small-molecule microarrays, primary screen, biochemical, small-molecule microarray, 635 nm fluorescence (AID 1104).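 Note: score merges 667 nm emission intensity with spot signal to noise over triplicate slides.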 The following applies: EGFR binding, higher = more signal.
Epidermal growth factor receptor (Homo sapiens), sequence (P00533 whole entry, looked up): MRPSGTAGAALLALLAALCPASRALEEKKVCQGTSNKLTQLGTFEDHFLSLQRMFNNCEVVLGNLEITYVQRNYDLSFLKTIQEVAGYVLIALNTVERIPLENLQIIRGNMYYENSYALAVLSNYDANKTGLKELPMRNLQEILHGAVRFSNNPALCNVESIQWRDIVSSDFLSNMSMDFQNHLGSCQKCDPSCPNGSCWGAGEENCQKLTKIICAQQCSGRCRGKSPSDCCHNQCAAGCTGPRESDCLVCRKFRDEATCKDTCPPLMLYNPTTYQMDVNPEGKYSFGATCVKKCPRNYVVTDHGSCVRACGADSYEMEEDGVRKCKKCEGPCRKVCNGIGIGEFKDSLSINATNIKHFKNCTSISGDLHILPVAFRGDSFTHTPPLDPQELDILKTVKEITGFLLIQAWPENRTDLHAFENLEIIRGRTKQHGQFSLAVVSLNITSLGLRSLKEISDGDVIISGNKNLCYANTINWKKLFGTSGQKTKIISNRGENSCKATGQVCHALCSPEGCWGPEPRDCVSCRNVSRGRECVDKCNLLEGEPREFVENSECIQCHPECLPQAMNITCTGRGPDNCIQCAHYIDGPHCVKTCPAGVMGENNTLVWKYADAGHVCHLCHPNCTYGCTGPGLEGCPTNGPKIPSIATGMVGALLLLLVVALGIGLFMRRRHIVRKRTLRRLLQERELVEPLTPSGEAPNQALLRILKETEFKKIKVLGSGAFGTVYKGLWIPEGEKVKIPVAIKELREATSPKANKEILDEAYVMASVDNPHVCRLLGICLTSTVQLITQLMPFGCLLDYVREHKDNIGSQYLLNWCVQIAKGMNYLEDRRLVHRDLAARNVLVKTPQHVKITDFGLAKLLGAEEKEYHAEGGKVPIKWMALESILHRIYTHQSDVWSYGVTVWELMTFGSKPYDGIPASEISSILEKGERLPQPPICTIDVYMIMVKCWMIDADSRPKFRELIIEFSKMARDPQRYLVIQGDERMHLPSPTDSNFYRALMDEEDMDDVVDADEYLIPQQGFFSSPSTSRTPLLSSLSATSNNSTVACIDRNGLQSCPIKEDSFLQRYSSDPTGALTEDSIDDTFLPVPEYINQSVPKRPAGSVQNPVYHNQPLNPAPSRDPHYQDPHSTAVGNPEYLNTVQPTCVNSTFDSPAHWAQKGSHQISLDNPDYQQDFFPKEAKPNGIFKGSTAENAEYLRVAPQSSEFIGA
The target of assay [18] is Follistatin-related protein 3 (Homo sapiens) (UniProt O95633). The experiment in a line: FSTL3 binders on small-molecule microarrays, primary screen, biochemical, small-molecule microarray, 635 nm fluorescence (AID 1105).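 Note: score merges emission near 667 nm and signal to noise per printed spot across three slides.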 The following applies: FSTL3 binding, higher = more signal.
Follistatin-related protein 3 (Homo sapiens), sequence (O95633 whole entry, looked up): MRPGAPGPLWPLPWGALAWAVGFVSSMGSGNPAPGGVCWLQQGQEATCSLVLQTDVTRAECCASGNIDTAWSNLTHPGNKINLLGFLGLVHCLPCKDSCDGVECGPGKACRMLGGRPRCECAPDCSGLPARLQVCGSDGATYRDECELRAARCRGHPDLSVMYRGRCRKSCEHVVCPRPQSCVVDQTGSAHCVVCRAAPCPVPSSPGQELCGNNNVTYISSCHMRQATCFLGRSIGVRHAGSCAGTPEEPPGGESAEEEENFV
Assay [19] has as its target Dickkopf-related protein 1 (Homo sapiens) (UniProt O94907). The experiment in a line: DKK1 binders on small-molecule microarrays, primary screen, biochemical, small-molecule microarray, 635 nm fluorescence scan (AID 1106).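 Note: score merges emission near 667 nm with signal to noise over three replicate slides.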 The following applies: DKK1 binding, higher = more signal.
In assay [20] the test system is Inhibin beta A chain (activin A). Kind of assay: INHBA (activin A) binders on microarrays, primary screen, biochemical, small-molecule microarray, 635 nm fluorescence scan (AID 1107).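 Note: mouse activin A protein probed at 4.33 µg/mL on printed slides; score merges bound-protein fluorescence near 667 nm with spot signal-to-noise.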 Particulars: small-molecule microarray binding, higher = more signal.

Neurogenic locus notch homolog protein 3 (Homo sapiens), sequence (Q9UM47 whole entry, looked up): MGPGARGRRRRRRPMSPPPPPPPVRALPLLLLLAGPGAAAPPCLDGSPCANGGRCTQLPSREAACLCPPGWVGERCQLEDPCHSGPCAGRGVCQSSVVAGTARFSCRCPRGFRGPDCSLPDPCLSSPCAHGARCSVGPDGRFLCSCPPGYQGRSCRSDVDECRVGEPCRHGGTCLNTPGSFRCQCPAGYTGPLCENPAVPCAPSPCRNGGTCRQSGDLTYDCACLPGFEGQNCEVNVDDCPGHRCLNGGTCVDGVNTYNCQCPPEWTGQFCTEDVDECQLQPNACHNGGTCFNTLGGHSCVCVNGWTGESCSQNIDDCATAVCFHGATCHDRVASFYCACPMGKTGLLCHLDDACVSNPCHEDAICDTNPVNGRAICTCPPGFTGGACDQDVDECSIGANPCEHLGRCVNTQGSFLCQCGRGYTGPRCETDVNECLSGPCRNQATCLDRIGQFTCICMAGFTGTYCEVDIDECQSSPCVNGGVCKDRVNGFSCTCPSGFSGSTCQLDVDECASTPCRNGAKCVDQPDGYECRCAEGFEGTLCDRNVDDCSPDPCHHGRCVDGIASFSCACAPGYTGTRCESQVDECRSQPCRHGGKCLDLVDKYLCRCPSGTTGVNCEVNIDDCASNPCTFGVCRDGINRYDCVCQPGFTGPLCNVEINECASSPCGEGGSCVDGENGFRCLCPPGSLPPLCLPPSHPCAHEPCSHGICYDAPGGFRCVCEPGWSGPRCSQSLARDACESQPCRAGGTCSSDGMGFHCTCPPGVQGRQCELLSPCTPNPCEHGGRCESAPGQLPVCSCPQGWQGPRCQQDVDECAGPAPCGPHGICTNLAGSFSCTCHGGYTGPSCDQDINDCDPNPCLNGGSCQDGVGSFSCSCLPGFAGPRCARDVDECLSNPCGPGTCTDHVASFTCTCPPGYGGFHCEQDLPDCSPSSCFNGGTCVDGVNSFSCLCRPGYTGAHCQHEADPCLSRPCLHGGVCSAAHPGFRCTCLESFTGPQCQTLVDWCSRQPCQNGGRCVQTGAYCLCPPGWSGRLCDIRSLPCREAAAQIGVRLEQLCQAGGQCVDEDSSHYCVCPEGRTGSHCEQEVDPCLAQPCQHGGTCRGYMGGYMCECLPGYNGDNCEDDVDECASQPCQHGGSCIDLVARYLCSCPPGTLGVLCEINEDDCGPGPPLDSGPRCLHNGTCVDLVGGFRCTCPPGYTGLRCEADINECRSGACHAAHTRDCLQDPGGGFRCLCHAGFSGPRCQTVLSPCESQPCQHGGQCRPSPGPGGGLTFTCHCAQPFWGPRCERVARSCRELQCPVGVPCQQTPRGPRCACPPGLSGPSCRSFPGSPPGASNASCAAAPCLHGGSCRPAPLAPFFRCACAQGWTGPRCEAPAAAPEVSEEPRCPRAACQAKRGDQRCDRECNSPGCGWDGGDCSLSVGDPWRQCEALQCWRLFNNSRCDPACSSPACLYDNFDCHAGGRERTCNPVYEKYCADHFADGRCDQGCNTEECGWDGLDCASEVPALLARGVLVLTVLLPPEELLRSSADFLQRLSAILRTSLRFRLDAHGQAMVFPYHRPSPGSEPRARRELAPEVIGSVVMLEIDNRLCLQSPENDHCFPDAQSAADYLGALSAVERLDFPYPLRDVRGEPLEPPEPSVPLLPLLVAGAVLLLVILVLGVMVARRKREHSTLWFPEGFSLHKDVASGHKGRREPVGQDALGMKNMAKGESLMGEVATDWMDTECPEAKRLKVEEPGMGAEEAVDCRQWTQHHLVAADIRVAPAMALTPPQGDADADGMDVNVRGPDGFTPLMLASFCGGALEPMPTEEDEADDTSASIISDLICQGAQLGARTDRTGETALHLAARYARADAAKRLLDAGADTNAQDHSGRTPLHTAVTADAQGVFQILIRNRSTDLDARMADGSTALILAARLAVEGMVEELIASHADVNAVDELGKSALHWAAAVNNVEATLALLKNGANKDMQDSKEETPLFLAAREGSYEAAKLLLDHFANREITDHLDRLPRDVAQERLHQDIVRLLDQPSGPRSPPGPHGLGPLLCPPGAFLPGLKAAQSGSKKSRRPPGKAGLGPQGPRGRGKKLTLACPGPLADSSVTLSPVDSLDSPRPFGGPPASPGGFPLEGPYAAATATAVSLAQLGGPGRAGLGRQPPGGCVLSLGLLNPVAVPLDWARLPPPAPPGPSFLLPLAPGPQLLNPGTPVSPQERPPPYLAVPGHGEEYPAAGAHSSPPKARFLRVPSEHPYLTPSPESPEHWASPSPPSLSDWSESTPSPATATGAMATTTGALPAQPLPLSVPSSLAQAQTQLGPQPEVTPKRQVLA
Dickkopf-related protein 1 (Homo sapiens), sequence (O94907 whole entry, looked up): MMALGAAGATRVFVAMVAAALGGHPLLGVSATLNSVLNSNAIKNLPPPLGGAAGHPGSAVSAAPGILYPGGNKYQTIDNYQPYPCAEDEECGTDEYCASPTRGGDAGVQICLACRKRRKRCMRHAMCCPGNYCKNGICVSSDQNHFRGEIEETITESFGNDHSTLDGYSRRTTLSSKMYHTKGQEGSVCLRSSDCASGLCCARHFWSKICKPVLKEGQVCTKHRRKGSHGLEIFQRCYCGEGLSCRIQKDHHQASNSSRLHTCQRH

Consider `CN1C(=O)C2C=CC(C(O)Cc3ccccc3)N(N(c3ccccc3)c3ccccc3)C2C1=O` (stereo not given), for which the composite z-score was 0.795 in assay [1]; 2.22 in assay [5]; 0.107 in assay [7]; 0.218 in assay [8]; 0.839 in [9]; -0.137 in assay [10]. The composite z-score is 0.86 in assay [11]; 0.46 in assay [12]; 0.733 in [13]; 0.812 in assay [15]; -0.227 in assay [16]; -0.567 in assay [17]. Moreover, the figures for the composite z-score in assay [18], in assay [19] and in [20] were -0.068, -0.303 and 0.864, respectively. Further, the z-score is -0.179 (inactive) in assay [2]; 0.759 (inactive) in [3]; 1.11 (inactive) in assay [4]; -1.39 (inactive) in assay [6]; 0.653 (inactive) in assay [14].

Consider `CCCNC(=O)[C@@]1(c2ccc([N+](=O)[O-])cc2)CC(=O)N(C2CCCCC2)[C@@H]1c1ccc(CO)cc1I`, for which the composite z-score in assay [1] was 1.48; in assay [5] it was 2.52; in assay [7], -0.0649; in [8] it was 1.5; in assay [9], 0.976; in [10], 0.0592. Further, the composite z-score in [11] came to 1.51; in [12] it was 0.57; in assay [13] it was 0.796; in assay [15] it was 0.841; in assay [16], 0.705; in assay [17], 0.297. In addition, the composite z-score in assay [18] is 0.532; in [19], 0.214; in assay [20], -0.406. Further, the z-score is -1.58 (inactive) in assay [2]; 0.503 (inactive) in assay [3]; 1.93 (inactive) in assay [4]; 0.422 (inactive) in [6]; -0.68 (inactive) in assay [14].

As for `CC[C@@H]1[C@H]2C3C(=O)N(CC)C(=O)C3CC(=O)[C@H]2[C@H](c2ccc(C)cc2)N1S(=O)(=O)c1ccc(C)cc1` (stereo not given in full), the composite z-score is 1.09 in [1]; 2.75 in [5]; -0.203 in assay [7]; 0.712 in assay [8]; 1.12 in [9]; -0.0353 in [10]. The composite z-score in assay [11] is 1.11; in assay [12], 0.415; in [13], 0.46; in assay [15], 0.894; in assay [16], 1.27; in assay [17] it was 0.183. In addition, the composite z-score in assay [18] turned out to be 0.955; in assay [19] it was 0.0029; in assay [20], 0.617. The z-score in assay [2] is 0.0287 (inactive); in assay [3] it was 1.15 (inactive); in assay [4], 1.6 (inactive); in assay [6] it was -0.243 (inactive); in [14], 0.16 (inactive).

Consider `NC(=O)N1C(=O)C2C(C1=O)C1C=C(CCCO)C2C(c2cccs2)N1Cc1cc2c(cc1Br)OCO2` (stereo not given), for which the composite z-score in assay [1] was 0.0811; in assay [5], 1.84; in [7], -0.0362; in assay [8], 0.0233; in assay [9] it was 0.508; in assay [10], -0.0978. For the same compound, the composite z-score was 0.884 in [11]; -0.198 in assay [12]; 0.229 in [13]; -0.284 in [15]; -0.0207 in assay [16]; -0.495 in [17]. Also, the composite z-score was -0.289 in [18], -0.756 in [19] and 0.975 in assay [20]. In addition, the z-score in assay [2] is -1.75 (inactive); in [3] it was -0.498 (inactive); in [4], -1.79 (inactive); in [6], 0.263 (inactive); in assay [14] it was 0.701 (inactive).

`C=CCN1C(=O)[C@@]2(CCC(=O)OC(C)(C)C)N=C(c3ccc(OCCCO)cc3)O[C@H]2c2ccccc21`: the composite z-score in assay [1] was 1.47; in assay [5] it was 2.71; in [7], 0.107; in assay [8], 1.24; in assay [9], 1.09; in assay [10], -0.146. Further, the composite z-score came out at 1.25 in [11]; 0.549 in assay [12]; 1 in assay [13]; 0.0195 in [15]; 1.13 in assay [16]; 0.217 in assay [17]. Moreover, the results for the composite z-score in assay [18], in [19] and in assay [20] were 0.792, 0.116 and 1.4, respectively. The z-score is -1.89 (inactive) in assay [2]; -5.84 (inactive) in [3]; 1.44 (inactive) in assay [4]; 0.784 (inactive) in [6]; 0.0157 (inactive) in [14].
